# Out of some 39,000 compounds screened, about 1,500 (3.8%) were called active. Many of the other results were omitted from the sample, so actives are more common in it than they were.
# Test system: HSkMC (human skeletal muscle cells)
# Assay: cytotoxicity call (relative viability < 0.9)
# Details: 10 µM
row,Compound,cytotoxicity call
1,CC1(C)C(=O)C=CC2(C)C1CC(O)C1(C)C2CCC2(C)C(c3ccoc3)OC(=O)C3OC321 (stereo unspecified),inactive
2,CCC(C)C1OC2(C=CC1C)CC1CC(CC=C(C)C(OC3CC(OC)C(OC4CC(OC)C(O)C(C)O4)C(C)O3)C(C)C=CC=C3COC4C(O)C(C)=CC(C(=O)O1)C34O)O2 (stereo unspecified) [ABAMECTIN (avermectin B1a shown) ],inactive
3,CC1=CC(=O)c2c(O)cccc2C1=O,active
4,CCCCCCCCCCCCCCCC[n+]1ccccc1.[Cl-],active
5,COC(=O)[C@]1(Cc2ccccc2CN=[N+]=[N-])N=C(c2ccc(OCCCO)cc2)O[C@@H]1c1ccccc1CN=[N+]=[N-],inactive
6,O=c1[nH]c(=O)n(Cl)c(=O)n1Cl,inactive
7,O.O.O.O=C([O-])C1[O][Sb]2[O]C(=O)C([O]2)C(C(=O)[O-])[O][Sb]2[O]C(=O)C1[O]2.[K+].[K+] (stereo unspecified),inactive
8,CC12C(=O)OC(=O)C1(C)C1CCC2O1 (stereo unspecified),inactive
9,Cc1cc(O)c2c(=O)c3c(O)cc(O)c4c5c(O)cc(O)c6c(=O)c7c(O)cc(C)c8c1c2c(c34)c(c78)c65,active
10,O=C(NC(=O)c1c(F)cccc1F)Nc1cc(Cl)c(OC(F)(F)[C@@H](F)C(F)(F)F)cc1Cl,active
11,Cc1ncc(CNC(=O)N(CCCl)N=O)c(N)n1.Cl,inactive
12,COC(=O)C[C@H]1CC[C@@H]2NC[C@H](O)COC[C@H]2O1,inactive
13,COC1C(O)C(C)OC(OC2CCC3(C)C4CCC5(C)C(C6=CC(=O)OC6)CCC5(O)C4CCC3(O)C2)C1O (stereo unspecified),inactive
14,CNC(=O)[C@H]1Cn2ccnc2C2(CCNCC2)O1,inactive
15,[N-]=[N+]=NCC(=O)N1CCOCC1,inactive
16,O=c1cccc2n1C[C@H]1CNC[C@H]2C1,inactive
17,CCN(C)C(=O)Oc1cccc(C(C)N(C)C)c1.O=C(O)C(O)C(O)C(=O)O (stereo unspecified),inactive
18,CC1=NCCc2c1[nH]c1cc(O)ccc21.Cl.O.O,inactive
19,CC(C)(C)OC(=O)N[C@H]1[C@@H]2CNC[C@@H]21,inactive
20,CNC(=O)Oc1ccc2c(c1)C1(C)CCN(C)C1N2C.O=S(=O)(O)O (stereo unspecified),inactive
21,COC(=O)[C@@H]1[C@@H](CO)[C@@H]2Cn3c(ccc(C4=CCCC4)c3=O)[C@H]1N2S(=O)(=O)c1cn(C)cn1,inactive
22,CCNS(=O)(=O)C(F)(F)C(F)(F)C(F)(F)C(F)(F)C(F)(F)C(F)(F)C(F)(F)C(F)(F)F,inactive
23,CCn1nc(-c2cccnc2)nc2c(=O)n(C)c(=O)nc1-2,active
24,Cn1cc([C@@]23C[C@]2(C)COC3=O)cn1,inactive
25,COC(=O)C[C@H]1CC[C@@H]2NC[C@@H](O)COC[C@H]2O1,inactive
26,NC1CC1c1ccccc1.O=S(=O)(O)O (stereo unspecified),inactive

row,Compound,cytotoxicity call
1,O=S(=O)(O)O.Oc1cccc2cccnc12,inactive
2,Cl.Oc1noc2c1CCNC2,inactive
3,CCCCCCCCCC(=O)O[C@@H]1[C@@H](C)[C@@]2(O)[C@@H](C=C(CO)C[C@]3(O)C(=O)C(C)=C[C@@H]23)[C@@H]2C(C)(C)[C@]12OC(=O)CCCCCCCCC,inactive
4,CN1C[C@@H](NC(=O)C2CC2)[C@H]2OCCC[C@H]21,inactive
5,[O-][n+]1ccccc1[S][Zn][S]c1cccc[n+]1[O-],active
6,CN1C[C@H](C(=O)N[C@]2(C)O[C@@]3(O)[C@@H]4CCCN4C(=O)[C@H](Cc4ccccc4)N3C2=O)C=C2c3cccc4[nH]cc(c34)C[C@H]21,inactive
7,O=C1C=C2C(=CCOC2O)O1 (stereo unspecified),active
8,Nc1ccc2c(c1)CNCC2,inactive
9,Cc1cc(N2CCN(C)CC2)ncn1,inactive
10,CC(=O)OC1CC(OC(C)=O)C2(C)C(CC(OC(C)=O)C3(C)C2CCC2(C)C(c4ccoc4)C(=O)C4OC423)C1(C)C (stereo unspecified),inactive
11,O=c1cccc2n1C[C@@H]1C[C@H]2CN(CCO)C1,inactive
12,O=c1cccc2n1C[C@@H]1C[C@H]2CN(C[C@H](O)/C=N/n2cnnc2)C1,inactive
13,NCCc1ccncc1,inactive
14,O=C(CBr)N1CC([N+](=O)[O-])([N+](=O)[O-])C1,inactive
15,CC1(C)[C@@H](C=C(Br)Br)[C@@H]1C(=O)O[C@@H](C#N)c1cccc(Oc2ccccc2)c1,inactive
16,Cc1noc(C)c1CN1CCNCC1,inactive
17,C=C(CCCCCCCCCCCCCCCC)OOC[C@@H](COP(=O)(ON)O[C@@H]1[C@H](O)[C@H](O)[C@@H](OP(=O)(O)ON)[C@H](OP(=O)(O)ON)[C@H]1O)OOC(=C)CC/C=C/C/C=C/C/C=C/C/C=C/CCCCC (stereo partly specified),inactive
18,COc1cc(CCN)ccc1O,inactive
19,O=C1C[C@H](c2ccccc2)[C@@H]2CNCCN12,inactive
20,Cc1cc(OC(=O)N(C)C)cc(=O)n1C,inactive
21,CC(C)[C@@H]1NC[C@@H]2CCCN2C1=O,inactive
22,C(=N/C12CN3CN(CN(C3)C1)C2)/c1cccnc1,inactive
23,CC(C)(C)OC(=O)N1C[C@H]2C[C@@H]1CN2,inactive
24,C=C(C)[C@@H]1CCC(C)=C[C@H]1c1c(O)cc(CCCCC)cc1O,active
25,[N-]=[N+]=NCc1ccccc1C[C@]1(C(=O)N2CCCCC2)N=C(c2ccc(OCCCO)cc2)O[C@H]1c1ccccc1N=[N+]=[N-],inactive

# From the antibiotic and cytotoxicity screens of Wong et al. (2023)
